Measured values: PubChem BioAssay
Calls of active or inactive are those of the source.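 Rule for the calls, unless noted: active = fluorescence slope higher than the sample average by over 3 SD (cut at about -0.22 in these data, passing the limit was not always enough); inactive = the rest.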

How the values were obtained:
[1] = inhibitors of TNFa-induced NFkB p65 translocation, primary screen, imaging, HUVEC, MLSMR starter and 10KST1 sets (AID 438;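 active = inhibition above 20% together with a positive visual image hit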;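 note: compound added about 3h40 before a 20 min TNFalpha stimulation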;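 for inhibition: signal is the nuclear over cytoplasmic p65 intensity ratio per well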); conditions: HUVEC TNFa-induced p65 nuclear translocation; cell count: measured here: nuclei count (cytotoxicity indicator), at 2.08 µM; inhibition: at 2 µM, stronger effect = higher value, 0% TNFa-plus-vehicle, 100% no-TNFa wells
[2] = reduction of polyQ htt aggregates in cells – imaging, exon1htt(103Q)mCFP cells, high-content imaging, primary screen (AID 483;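 active = visual image review flags a hit and inhibition of aggregation exceeds 20%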;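 note: compound exposure lasted 3 days before fixation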;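 for nuclei count: percent of the per-plate median nuclei count of sample wells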); conditions: exon1htt(103Q)mCFP cell line, aggregate imaging, at 2 µM; inhibition of aggregation: stronger effect = higher value; nuclei count: measured here: cell count, toxicity
[3] = endothelial E-selectin expression blockers – imaging, HUVEC, immunofluorescence, MLSMR starter and 10KST1 sets, primary screen (AID 487;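 active = visually confirmed hit in the image check and inhibition above 20%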;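 for inhibition: signal is fraction of cell area covered by stained E-selectin grains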;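 for nuclei count: 100% = median nuclei count of all wells on the same plate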); conditions: HUVEC TNFalpha-induced E-selectin immunofluorescence imaging, at 2 µM; inhibition: stronger effect = higher value; nuclei count: measured here: cell number, toxicity
[4] = biological target: Voltage-gated potassium channel subunit beta-2 (Rattus norvegicus) (UniProt P62483); test: inhibitors of rat Kvbeta2 reductase activity – biochemical, NADPH fluorescence, primary screen (AID 622); conditions: recombinant KvBeta, 4-cyanobenzaldehyde reduction, at 10 µM, stronger effect = higher value;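 note: slope of raw intensity against log time taken from 70 to 1610 s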
[5] = biological target: Voltage-gated potassium channel subunit beta-2 (Rattus norvegicus) (UniProt P62483); test: enhancers of rat Kvbeta2 NADPH turnover – biochemical, NADPH fluorescence, primary screen (AID 623;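 active = NADPH fluorescence slope more negative than the mean of all samples by about 3 SD, 99.7% confidence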;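 note: fluorescence intensity change per second fitted from 20 to 320 s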); conditions: Recombinant KvBeta, NADPH fluorescence decrease slope, 10 min; at 10 µM; stronger effect = lower value
[6] = biological target: Alpha-2C adrenergic receptor (Homo sapiens) (UniProt P18825); test: compounds altering alpha2C-coupled GIRK flux – cell-based, HEK293 alpha2C/GIRK1/2, thallium flux, primary screen (AID 624;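 active = fluorescence slope after compound addition differing from the mean of all screened samples at 99.7% confidence, in either direction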;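 note: slope of fluorescence ratio to pre-addition baseline per second over 15 to 24 s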); conditions: thallium flux BTC fluorescence, at 10 µM, actives lie on both sides
[7] = blockers of RIG-like receptor reporter activation – cell-based, Sendai virus stimulus, luciferase, 10K MLSCN set, TLR/RLR signaling modifier project, primary screen (AID 602276;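 active = inhibition at or above 50% at 10 µM; inactive = inhibition below 50%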;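 note: firefly luciferase from ISG56 promoter only with Renilla not read in this screen; 0% = Sendai virus plus DMSO and 100% = medium plus DMSO without virus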); conditions: HEK293 RL24 IRF3 luciferase reporter, at 10 µM, stronger effect = higher value
[8] = TLR3 IRF3 reporter activation blockers – cell-based, poly I:C stimulus, luciferase, 10K MLSCN set, primary screen (AID 602277;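 active = inhibition of the reporter signal at or above 50%; inactive = inhibition below 50%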); conditions: HEK293-TLR3 RL24 IRF3 luciferase reporter, at 10 µM, stronger effect = higher value

Sequence of Alpha-2C adrenergic receptor (Homo sapiens) (P18825 whole entry, looked up): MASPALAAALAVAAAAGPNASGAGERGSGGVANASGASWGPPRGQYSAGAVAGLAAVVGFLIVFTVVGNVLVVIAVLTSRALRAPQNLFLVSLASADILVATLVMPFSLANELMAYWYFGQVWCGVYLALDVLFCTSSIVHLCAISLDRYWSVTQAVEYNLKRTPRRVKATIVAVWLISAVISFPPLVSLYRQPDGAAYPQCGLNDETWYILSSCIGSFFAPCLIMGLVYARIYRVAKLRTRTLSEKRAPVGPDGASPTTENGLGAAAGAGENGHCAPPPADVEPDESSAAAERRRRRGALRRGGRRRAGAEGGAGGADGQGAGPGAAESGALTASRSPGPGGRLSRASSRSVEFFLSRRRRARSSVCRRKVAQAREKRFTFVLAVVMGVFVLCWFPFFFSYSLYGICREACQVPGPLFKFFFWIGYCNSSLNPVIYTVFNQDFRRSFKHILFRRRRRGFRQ
Sequence of Voltage-gated potassium channel subunit beta-2 (Rattus norvegicus) (P62483 whole entry, looked up): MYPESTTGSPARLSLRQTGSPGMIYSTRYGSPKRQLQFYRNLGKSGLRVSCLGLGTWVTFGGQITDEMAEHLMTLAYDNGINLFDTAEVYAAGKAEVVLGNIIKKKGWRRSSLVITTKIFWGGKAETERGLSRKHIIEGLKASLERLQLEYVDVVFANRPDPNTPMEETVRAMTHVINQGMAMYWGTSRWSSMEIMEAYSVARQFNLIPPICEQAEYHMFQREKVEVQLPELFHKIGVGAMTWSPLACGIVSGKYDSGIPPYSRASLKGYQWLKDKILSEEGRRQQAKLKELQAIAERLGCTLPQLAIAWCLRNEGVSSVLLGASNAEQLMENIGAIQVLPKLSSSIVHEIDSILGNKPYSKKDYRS

| SMILES | cell count [1] | inhibition [1] | inhibition of aggregation [2] | nuclei count [2] | inhibition [3] | nuclei count [3] | fluorescence slope [4] | NADPH fluorescence slope [5] | slope [6] | inhibition [7] | inhibition [8] |
| --- | --- | --- | --- | --- | --- | --- | --- | --- | --- | --- | --- |
| COC(=O)c1cccc(Oc2nc3c(c(=O)n(C)c(=O)n3C)n2C(C)C)c1 | 668 | -5.8% (inactive) | 3.9% (inactive) | 102% | -55.6% (inactive) | 106% | -0.436 (inactive) | -3.6e-05 (inactive) | 0.00584 (inactive) | 15% (inactive) | 28.3% (inactive) |
| COc1ccccc1NC(=O)c1cc2n(n1)C(C(F)(F)F)CC(c1ccc3c(c1)OCO3)N2 (stereo not drawn) | 479 | 2.4% (inactive) | 5.1% (inactive) | 109% | -14.9% (inactive) | 110% | -0.629 (inactive) | 6.1e-06 (inactive) | 0.00604 (inactive) | -5.6% (inactive) | -16.2% (inactive) |
| CN(C(=O)c1ccccc1Cl)c1ccccc1 | 611 | -2.4% (inactive) | 3% (inactive) | 107% | -28.1% (inactive) | 92.5% | -0.561 (inactive) | -2e-06 (inactive) | 0.00587 (inactive) | 15% (inactive) | 18.4% (inactive) |
| CC(C)(C)SCCNC(=O)COc1ccc(Cl)cc1 | 237 | 3.4% (inactive) | 19.9% (inactive) | 83.8% | -272% (inactive) | 147% | -0.419 (inactive) | 1.6e-05 (inactive) | 0.00681 (inactive) | -15.2% (inactive) | -2.28% (inactive) |
| CCn1c(SCC(=O)Nc2ccc(Cl)cc2)nnc1C1CC1 | 811 | 1.7% (inactive) | 12.1% (inactive) | 127% | -54.5% (inactive) | 97.1% | -0.608 (inactive) | -1.6e-05 (inactive) | 0.00675 (inactive) | 4.41% (inactive) | 17.1% (inactive) |
| COc1ccc(S(=O)(=O)N2CCSC2c2ccccc2)cc1 (stereo not drawn) | 449 | -3.1% (inactive) | -10.4% (inactive) | 106% | -84.6% (inactive) | 97.9% | -0.463 (inactive) | -3.5e-05 (inactive) | 0.00496 (inactive) | -1.99% (inactive) | 22.7% (inactive) |
| C=CCn1c(Br)nc2c1c(=O)[nH]c(=O)n2C | 372 | -4.7% (inactive) | 8.4% (inactive) | 92.3% | -62% (inactive) | 116% | -0.373 (inactive) | -3.1e-05 (inactive) | 0.00545 (inactive) | 15.8% (inactive) | 9.88% (inactive) |
| O=C(c1ncn[nH]1)N1CCN(c2nc(-c3ccccc3)cs2)CC1 | 397 | 2.5% (inactive) | 2.5% (inactive) | 68.1% | 22.4% (inactive) | 111% | -0.387 (inactive) | -4.6e-06 (inactive) | 0.00549 (inactive) | -1.81% (inactive) | -36.8% (inactive) |
